From PubChem BioAssay (EPA / NIEHS) come the findings set out here.

Results filed as inconclusive are left out. Activity calls are given as the source filed them. Rule for the calls: active = hit-call score of the fitted dose curve at least 0.9, where 1 is the maximum; inconclusive = response in the unintended direction; inactive = score below 0.9.

Chain of sheep Cyclooxygenase-2 (Cox2), PTGS2 (gene 443460) (P79208 whole entry, looked up): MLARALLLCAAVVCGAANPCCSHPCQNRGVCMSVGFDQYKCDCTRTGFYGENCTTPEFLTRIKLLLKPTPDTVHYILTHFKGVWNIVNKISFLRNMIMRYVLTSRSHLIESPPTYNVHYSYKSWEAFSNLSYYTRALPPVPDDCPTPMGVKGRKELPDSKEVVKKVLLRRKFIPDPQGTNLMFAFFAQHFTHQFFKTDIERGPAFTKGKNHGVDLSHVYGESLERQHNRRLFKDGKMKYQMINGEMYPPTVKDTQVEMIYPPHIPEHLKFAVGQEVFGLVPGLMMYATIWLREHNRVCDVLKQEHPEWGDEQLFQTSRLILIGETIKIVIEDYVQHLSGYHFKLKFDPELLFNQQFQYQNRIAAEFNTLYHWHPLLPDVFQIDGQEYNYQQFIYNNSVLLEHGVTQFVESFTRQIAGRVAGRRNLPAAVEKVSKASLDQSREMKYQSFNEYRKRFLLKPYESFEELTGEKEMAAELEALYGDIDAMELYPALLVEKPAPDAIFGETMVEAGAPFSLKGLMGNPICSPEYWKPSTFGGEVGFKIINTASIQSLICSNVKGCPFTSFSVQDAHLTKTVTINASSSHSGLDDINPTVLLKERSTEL
Chain of human Vascular Endothelial Growth Factor Receptor 2 (VEGFR2), KDR (gene 3791) (P35968 whole entry, looked up): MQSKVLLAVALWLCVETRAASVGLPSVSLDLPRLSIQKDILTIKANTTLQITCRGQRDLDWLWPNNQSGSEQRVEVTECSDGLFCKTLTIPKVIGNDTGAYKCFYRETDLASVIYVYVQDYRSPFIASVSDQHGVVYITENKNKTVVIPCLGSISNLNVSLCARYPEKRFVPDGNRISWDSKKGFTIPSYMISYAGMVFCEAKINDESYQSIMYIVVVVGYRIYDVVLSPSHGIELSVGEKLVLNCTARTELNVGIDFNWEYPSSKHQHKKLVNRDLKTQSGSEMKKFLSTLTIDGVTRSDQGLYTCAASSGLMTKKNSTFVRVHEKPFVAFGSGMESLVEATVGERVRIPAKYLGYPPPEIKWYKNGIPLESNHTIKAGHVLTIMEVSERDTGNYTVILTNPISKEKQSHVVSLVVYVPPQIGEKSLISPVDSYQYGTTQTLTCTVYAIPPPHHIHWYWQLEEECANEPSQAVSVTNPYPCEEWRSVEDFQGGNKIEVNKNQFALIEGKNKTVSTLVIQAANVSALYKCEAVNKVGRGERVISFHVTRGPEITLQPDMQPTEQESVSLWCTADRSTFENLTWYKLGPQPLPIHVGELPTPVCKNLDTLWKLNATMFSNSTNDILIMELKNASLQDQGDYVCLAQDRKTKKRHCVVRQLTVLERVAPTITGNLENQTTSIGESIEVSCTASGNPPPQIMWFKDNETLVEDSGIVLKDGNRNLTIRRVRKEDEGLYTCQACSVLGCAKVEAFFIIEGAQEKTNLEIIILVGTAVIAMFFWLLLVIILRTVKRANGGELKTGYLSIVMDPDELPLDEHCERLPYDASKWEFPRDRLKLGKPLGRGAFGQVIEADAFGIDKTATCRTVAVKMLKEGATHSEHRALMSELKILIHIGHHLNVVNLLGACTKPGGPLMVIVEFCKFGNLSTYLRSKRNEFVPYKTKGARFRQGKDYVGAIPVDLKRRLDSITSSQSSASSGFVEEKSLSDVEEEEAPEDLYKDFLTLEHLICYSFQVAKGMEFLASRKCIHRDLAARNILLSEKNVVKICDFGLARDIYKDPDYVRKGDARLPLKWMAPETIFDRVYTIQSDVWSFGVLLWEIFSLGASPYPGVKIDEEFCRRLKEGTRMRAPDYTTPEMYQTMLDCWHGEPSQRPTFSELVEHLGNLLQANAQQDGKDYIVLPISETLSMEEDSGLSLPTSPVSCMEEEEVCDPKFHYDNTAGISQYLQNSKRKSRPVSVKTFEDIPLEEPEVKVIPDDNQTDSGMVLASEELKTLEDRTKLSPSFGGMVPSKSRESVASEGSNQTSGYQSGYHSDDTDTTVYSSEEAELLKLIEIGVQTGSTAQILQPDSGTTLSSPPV
Chain of rat Adenylate Cyclase, Forskolin Stimulated, Adcy5 (gene 64532) (Q04400 whole entry, looked up): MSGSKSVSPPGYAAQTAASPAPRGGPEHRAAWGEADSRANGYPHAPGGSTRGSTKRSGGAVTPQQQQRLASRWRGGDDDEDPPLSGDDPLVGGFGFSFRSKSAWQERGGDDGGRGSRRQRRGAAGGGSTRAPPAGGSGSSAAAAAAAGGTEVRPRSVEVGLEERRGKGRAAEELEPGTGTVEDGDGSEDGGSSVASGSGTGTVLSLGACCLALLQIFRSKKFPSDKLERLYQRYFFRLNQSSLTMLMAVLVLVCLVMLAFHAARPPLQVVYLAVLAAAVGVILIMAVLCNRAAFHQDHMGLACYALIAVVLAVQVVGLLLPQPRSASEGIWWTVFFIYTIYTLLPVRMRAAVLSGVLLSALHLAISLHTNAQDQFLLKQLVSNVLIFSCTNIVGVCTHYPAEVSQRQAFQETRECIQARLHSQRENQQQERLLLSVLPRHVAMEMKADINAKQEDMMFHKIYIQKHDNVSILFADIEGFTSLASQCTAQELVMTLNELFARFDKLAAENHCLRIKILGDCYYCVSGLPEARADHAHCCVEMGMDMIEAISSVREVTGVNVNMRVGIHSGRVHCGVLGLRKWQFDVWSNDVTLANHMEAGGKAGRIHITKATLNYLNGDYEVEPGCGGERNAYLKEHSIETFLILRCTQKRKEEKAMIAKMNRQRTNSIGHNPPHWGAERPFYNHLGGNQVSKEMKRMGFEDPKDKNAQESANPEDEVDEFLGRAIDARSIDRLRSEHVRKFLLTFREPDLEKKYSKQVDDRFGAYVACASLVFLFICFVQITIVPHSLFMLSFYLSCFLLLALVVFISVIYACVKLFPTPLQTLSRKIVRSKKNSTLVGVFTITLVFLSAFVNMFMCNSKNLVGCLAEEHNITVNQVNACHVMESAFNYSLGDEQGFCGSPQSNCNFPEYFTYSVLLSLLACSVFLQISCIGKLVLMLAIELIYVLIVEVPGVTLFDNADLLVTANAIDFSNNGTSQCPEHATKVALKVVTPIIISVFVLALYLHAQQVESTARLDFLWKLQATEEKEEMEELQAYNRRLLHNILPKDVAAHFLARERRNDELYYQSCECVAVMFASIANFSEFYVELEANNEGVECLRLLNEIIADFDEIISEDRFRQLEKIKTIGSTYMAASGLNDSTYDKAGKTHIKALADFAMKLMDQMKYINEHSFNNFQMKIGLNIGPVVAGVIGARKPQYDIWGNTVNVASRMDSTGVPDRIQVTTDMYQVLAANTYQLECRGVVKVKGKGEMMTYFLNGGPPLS
Chain of rat Monoamine Oxidase, MAO-B, Central (MAOBC), Maob (gene 25750) (P19643 whole entry, looked up): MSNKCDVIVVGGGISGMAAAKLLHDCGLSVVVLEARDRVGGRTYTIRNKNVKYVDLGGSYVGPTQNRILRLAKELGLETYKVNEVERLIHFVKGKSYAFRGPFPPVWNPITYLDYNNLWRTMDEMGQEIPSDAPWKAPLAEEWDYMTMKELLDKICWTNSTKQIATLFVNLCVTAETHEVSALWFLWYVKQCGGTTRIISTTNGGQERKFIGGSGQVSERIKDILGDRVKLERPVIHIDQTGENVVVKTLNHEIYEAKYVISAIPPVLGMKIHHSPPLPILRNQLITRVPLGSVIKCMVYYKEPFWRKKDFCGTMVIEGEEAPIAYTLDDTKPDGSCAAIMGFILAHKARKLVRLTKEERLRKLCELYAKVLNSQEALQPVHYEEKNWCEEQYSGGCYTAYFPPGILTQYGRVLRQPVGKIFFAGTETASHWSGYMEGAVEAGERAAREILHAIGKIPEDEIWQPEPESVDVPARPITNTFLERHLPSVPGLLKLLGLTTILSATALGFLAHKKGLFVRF

One experiment concerns the target human Vascular Endothelial Growth Factor Receptor 2 (VEGFR2), KDR (gene 3791) (UniProt P35968). The experiment is described as follows: NVS_ENZ_hVEGFR2: NovaScreen (NVS) Enzymatic Assay for human Vascular Endothelial Growth Factor Receptor 2 (VEGFR2) (AID 2283230). Put shortly:
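Cell-free recombinant VEGFR2 kinase, fluorescent substrate with electrophoretic mobility-shift separation; read 1 h after dosing. Screened at 25 uM in duplicate, hits to concentration-response up to 50 uM; loss-of-signal versus DMSO.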
For `Clc1ccc(C(c2ccc(Cl)cc2)C(Cl)(Cl)Cl)cc1`, the molecule was classed as inactive.
Same read-out and setting: the result for `CC(C)(OOC(C)(C)c1ccccc1)c1ccccc1` reads “inactive”.
The same measure, in the same setting: the result for `ClC1=C(Cl)[C@]2(Cl)[C@H]3[C@H]([C@@H]4C=C[C@H]3C4)[C@@]1(Cl)C2(Cl)Cl` reads “inactive”; that for `Clc1ccc(Cl)c(Cl)c1`, “inactive”; that for `CCNS(=O)(=O)C(F)(F)C(F)(F)C(F)(F)C(F)(F)C(F)(F)C(F)(F)C(F)(F)C(F)(F)F`, “inactive”.
On the same count and under the same terms, for `Clc1ccc(C(c2ccc(Cl)cc2)C(Cl)Cl)cc1` the value was “inactive”; for `c1ccc(NNc2ccccc2)cc1`, “inactive”.
For the molecule `COc1cc(C=O)cc2c1[C@H](COC(N)=O)[C@]1(OC(C)=O)ON2C[C@H]2[C@@H]1N2C(C)=O`, the outcome was inactive.
Same read-out and setting: for `CNC(=O)Oc1cccc2c1OC(C)(C)C2` the value was “inactive”.
With `CCN(CC)N=O`, the molecule was classed as inactive.
For `COC(=O)Nc1nc2ccccc2[nH]1`, the molecule was called inactive.

The target in another experiment is sheep Cyclooxygenase-2 (Cox2), PTGS2 (gene 443460) (UniProt P79208). The experiment is described as follows: NVS_ENZ_oCOX2: NovaScreen (NVS) Enzymatic Assay for sheep Cyclooxygenase-2 (Cox2) (AID 2283231). The method, boiled down:
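Colorimetric absorbance read-out of COX activity, taken 0.66 hour post-dosing, using native protein from sheep placenta. Single-concentration duplicate screen (25 uM), then singleton concentration-response up to 50 uM for actives.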
As to `CC(C)(C)OOC(=O)c1ccccc1`, the call was inactive.
For the molecule `CN(C)c1ccc(C(=O)c2ccc(N(C)C)cc2)cc1`, the AC50 (in general, the midpoint of the concentration-response curve, whichever way the signal moves) was 13 µM (active).
`CN(C)c1ccccc1`: the molecule was classed as inactive.
For the molecule `CN(C)[C@@H]1C(=O)C(C(N)=O)=C(O)[C@@]2(O)C(=O)C3=C(O)c4c(O)cccc4[C@@](C)(O)[C@H]3C[C@@H]12`, the concentration at half-maximal activity (AC50) is 11.4 µM (active).
In the case of `O=P(OCCCl)(OCCCl)OCCCl`, the call was inactive.
Same read-out and setting: the result for `CC(O)CCO` (stereo not given) reads “inactive”.
The same measure, in the same setting: for `Cc1ccc([N+](=O)[O-])cc1` the value was “inactive”.

For a further experiment, the target named is rat Adenylate Cyclase, Forskolin Stimulated, Adcy5 (gene 64532) (UniProt Q04400). The experiment is described as follows: NVS_ENZ_rACFSKBinding: NovaScreen (NVS) Enzymatic Assay for rat Adenylate Cyclase, Forskolin Stimulated (AID 2283232). Put shortly:
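Rat forebrain membrane preparation, cell-free, read 1 h after dosing by filter-based scintillation counting. Primary screen in duplicate at 25 uM; actives (e.g. ≥30% inhibition) rerun in concentration-response up to 50 uM; fit versus DMSO.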
On to `CCCCCCCCn1sccc1=O`, for which the AC50 is 26 µM (active).
Same read-out and setting: for `CCC[CH2][Sn]([Cl])([CH2]CCC)[CH2]CCC` the value was 41 µM (active).
The same measure, in the same setting: the result for `O=[N+]([O-])C(Br)(CO)CO` reads 21.3 µM (active).
`CC(C)(O)c1cnn2c(-c3ccc(F)c(-c4c(F)cccc4C#N)c3)cnc2n1`: the result was inactive.

The target in another experiment is rat Acetylcholinesterase (AChE), Ache (gene 83817) (UniProt P37136). The experiment in a line: NVS_ENZ_rAChE: NovaScreen (NVS) Enzymatic Assay for rat Acetylcholinesterase (AChE) (AID 2283233). Put shortly: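 Rat brain membrane acetylcholinesterase activity measured colorimetrically 0.33 h after compound addition, loss of signal relative to DMSO. Primary screen in duplicate at 25 uM; actives re-run as concentration-response with 50 uM top concentration.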
Chain of rat Acetylcholinesterase (AChE), Ache (gene 83817) (P37136 whole entry, looked up): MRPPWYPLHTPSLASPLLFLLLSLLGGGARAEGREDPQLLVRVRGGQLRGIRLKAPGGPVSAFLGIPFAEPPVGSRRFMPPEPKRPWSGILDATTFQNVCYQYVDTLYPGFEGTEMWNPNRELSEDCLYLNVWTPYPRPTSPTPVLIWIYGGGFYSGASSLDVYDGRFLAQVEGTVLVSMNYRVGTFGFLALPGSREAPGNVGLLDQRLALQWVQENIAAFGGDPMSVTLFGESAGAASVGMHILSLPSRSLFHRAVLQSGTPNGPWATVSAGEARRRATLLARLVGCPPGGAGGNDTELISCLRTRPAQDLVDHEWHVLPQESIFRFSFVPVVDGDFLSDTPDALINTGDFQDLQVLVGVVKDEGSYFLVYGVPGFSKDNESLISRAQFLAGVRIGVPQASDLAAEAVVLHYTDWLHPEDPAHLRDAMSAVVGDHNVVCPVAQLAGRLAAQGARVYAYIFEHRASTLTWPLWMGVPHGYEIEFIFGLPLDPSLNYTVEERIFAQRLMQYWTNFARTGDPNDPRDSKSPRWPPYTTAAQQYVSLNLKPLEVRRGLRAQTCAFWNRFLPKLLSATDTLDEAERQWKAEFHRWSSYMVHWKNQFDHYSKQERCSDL
In the case of `CCOC(=O)[C@]1(c2ccccc2)Oc2ccccc2[C@@H]1N`, the concentration at half-maximal activity (AC50) was 17.2 µM (active).
Same read-out and setting: for `CNC(=O)Oc1cccc2c1OC(C)(C)C2` the value was 0.464 µM (active); for `O=[N+]([O-])C(Br)(CO)CO`, 35.2 µM (active).
As for `CCCCCCCCOC(=O)c1ccc(C(=O)OCCCCCCCC)c(C(=O)OCCCCCCCC)c1`, the call was inactive.
As for `Cc1cccc(N)c1N`, the outcome was inactive.
On the same count and under the same terms, the result for `COP(=S)(OC)SCN1C(=O)c2ccccc2C1=O` reads “inactive”.

The target in a further experiment is rat Monoamine Oxidase, MAO-B, Central (MAOBC), Maob (gene 25750) (UniProt P19643). The experiment in a line: NVS_ENZ_rMAOBC: NovaScreen (NVS) Enzymatic Assay for rat Monoamine Oxidase, MAO-B, Central (MAOBC) (AID 2283238). Put shortly:
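MAO-B activity in rat brain tissue preparation, cell-free, measured radiometrically by scintillation counting 1.17 h after dosing. Screened in duplicate at 25 uM; actives then in concentration-response up to 50 uM. Loss of signal versus DMSO scored.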
For `CC(C)(C)OOC(=O)c1ccccc1`, the result was inactive.
Consider `CN(C)c1ccc(C(=O)c2ccc(N(C)C)cc2)cc1`, for which the concentration at half-maximal activity (AC50) is 7.63 µM (active).
Still for that read-out and setting: the result for `CCOC(=O)[C@]1(c2ccccc2)Oc2ccccc2[C@@H]1N` reads 10.2 µM (active); that for `O=[N+]([O-])C(Br)(CO)CO`, 35.6 µM (active).
`COP(=S)(OC)SCN1C(=O)c2ccccc2C1=O`: the molecule was classed as inactive.
Same read-out and setting: the result for `CC(C)(O)c1cnn2c(-c3ccc(F)c(-c4c(F)cccc4C#N)c3)cnc2n1` reads “inactive”; that for `CN(C)[C@@H]1C(=O)C(C(N)=O)=C(O)[C@@]2(O)C(=O)C3=C(O)c4c(O)cccc4[C@@](C)(O)[C@H]3C[C@@H]12`, “inactive”.
